PubChem BioAssay (Tox21)
Activity calls are given as the source filed them. A call without a number means that no potency is given here. The call rests on the fitted dose curve; in most records, active means well fitted curve in the direction sought with a large enough effect in the repeat runs; inconclusive means weak or mixed curves; inactive means flat fitted curve, though single readings scatter.

test: qHTS assay to test for compound auto fluorescence at 535 nm (green) in HEK293 cells (AID 720680); conditions: green autofluorescence 485/535 nm; series mostly up to 46 µM

| SMILES | outcome |
| --- | --- |
| CC12CCC(C1)C(C)(C)C2=O (centres undefined) | inactive |
| CCCCCCCC/C=C\CCCCCCCC(=O)N(CCO)CCO | inactive |
| C[C@H](O)CN(C)C | inactive |
| C[C@H](Cc1ccc(O)c(O)c1)[C@@H](C)Cc1ccc(O)c(O)c1 | inactive |
| CCCOC(=O)c1ccc(O)cc1 | inactive |
| NCC1CCC(C(=O)O)CC1 (centres undefined) | inactive |
| CN(C)CCc1c[nH]c2ccc(Cn3cncn3)cc12 | inactive |
| CN(Cc1ccccc1)Cc1ccccc1 | inactive |
| CN1C(=O)C[C@@H](C(=O)N[C@@H](Cc2cnc[nH]2)C(=O)N2CCC[C@H]2C(N)=O)NC1=O | inactive |
| O=C(N[C@H](CO)[C@H](O)c1ccc([N+](=O)[O-])cc1)C(Cl)Cl | inactive |
| COc1cc(NS(C)(=O)=O)ccc1Nc1c2ccccc2nc2ccccc12 | inactive |
| N[C@@H](Cc1ccc(O)c(O)c1)C(=O)O | inactive |
| CCCn1c(=O)[nH]c(=O)c2[nH]cnc21 | inactive |
| N=C(N)c1ccc(/C=C/c2ccc(C(=N)N)cc2O)cc1 | inactive |
| O=C1c2ccccc2-c2n[nH]c3cccc1c23 | inactive |
| O=C1CC[C@@H](C(=O)N[C@H]2C[C@@H]2c2ccccc2)N1 | inactive |
| CC12CCC(C[N+](C)(CCC[N+](C)(C)C)C1)C2(C)C (centres undefined) | inactive |
| CC(O)(c1ccc(Cl)cc1)c1ccc(Cl)cc1 | inactive |
| CC(C)(COP(=O)(O)OP(=O)(O)OC[C@H]1O[C@@H](n2cnc3c(N)ncnc32)[C@H](O)[C@@H]1OP(=O)(O)O)C(O)C(=O)NCCC(=O)NCCS (some centres undefined) | inactive |

| SMILES | outcome |
| --- | --- |
| CN=C(N)NCCC[C@H](N)C(=O)O | inactive |
| Cc1cc(CC(C)CC(C)(C)C)n(O)c(=O)c1 (centres undefined) (tested in a mixture with another compound) | inactive |
| O=P(O)(O)CP(=O)(O)O | inactive |
| CC(=O)OCC(=O)[C@@]1(O)CC[C@H]2[C@@H]3C[C@H](C)C4=CC(=O)C=C[C@]4(C)[C@H]3[C@@H](O)C[C@@]21C | inactive |
| CCCOC(=O)c1ccccc1O | inactive |
| CCCCCCCCCCCCCCCCCCNC(=O)OC1CCN(C(=O)OC[C@H](COC(=O)N(Cc2cccc[n+]2CC)C(=O)c2ccccc2OC)OC)CC1 | inactive |
| CC(Cc1ccc(O)c(O)c1)C(C)Cc1ccc(O)c(O)c1 (centres undefined) | inactive |
| CCCCCCCC[N+](C)(C)CCCCCCCC | inactive |
| CC(CNC(=O)c1cccnc1)NC(=O)c1cccnc1 (centres undefined) | inactive |
| O=C(O)COc1ccccc1/C=N/NC(=O)c1ccncc1 | inactive |
| O=C(O)CCCC/C=C(\c1ccccc1)c1cccnc1 | inactive |
| CCC1OC(=O)C[C@@H](O)[C@H](C)[C@@H](O[C@@H]2O[C@H](C)C[C@H](N(C)C)[C@H]2O)[C@@H](CC=O)C[C@@H](C)C(=O)/C=C/[C@]2(C)OC2C1C (some centres undefined) | inactive |
| SC1CCCCC1 | inactive |
| NC[C@H]1O[C@H](O[C@H]2[C@H](O)[C@@H](O[C@H]3O[C@H](CO)[C@@H](O)[C@H](N)[C@H]3O)[C@H](N)C[C@@H]2N)[C@H](N)C[C@@H]1O | inactive |
| NCC[C@H](O)C(=O)N[C@@H]1C[C@H](N)[C@@H](O[C@H]2O[C@H](CN)CC[C@H]2N)[C@H](O)[C@H]1O[C@H]1O[C@H](CO)[C@@H](O)[C@H](N)[C@H]1O | inactive |
| CN1[C@@H](CC(=O)c2ccccc2)CCC[C@H]1C[C@H](O)c1ccccc1 | inactive |
| CN1CCN(CCCN2c3ccccc3Sc3ccc(Cl)cc32)CC1 | inactive |
| CCCCCCCCCC[N+](C)(CCCCCCCCCC)CCC[Si](OC)(OC)OC | inactive |

test: qHTS assay to test for compound auto fluorescence at 460 nm (blue) in HEK293 cell free culture (AID 720681); conditions: cell-free medium, autofluorescence 405/460 nm (blue); series mostly up to 46 µM; further: potency means the concentration at half of the fitted maximal effect
In short: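 Test compounds were pinned into cell-free culture medium (DMEM with 10% FBS) and fluorescence was read directly at Ex/Em 405/460 nm. Signals were expressed as fluorescence equivalents of triamterene, with DMSO vehicle as control.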

| SMILES | Potency |
| --- | --- |
| CC12CCC(C1)C(C)(C)C2=O (centres undefined) | inactive |
| CCCCCCCC/C=C\CCCCCCCC(=O)N(CCO)CCO | inactive |
| C[C@H](O)CN(C)C | inactive |
| C[C@H](Cc1ccc(O)c(O)c1)[C@@H](C)Cc1ccc(O)c(O)c1 | inactive |
| CCCOC(=O)c1ccc(O)cc1 | inactive |
| NCC1CCC(C(=O)O)CC1 (centres undefined) | inactive |
| CN(C)CCc1c[nH]c2ccc(Cn3cncn3)cc12 | inactive |
| CN(Cc1ccccc1)Cc1ccccc1 | inactive |
| CN1C(=O)C[C@@H](C(=O)N[C@@H](Cc2cnc[nH]2)C(=O)N2CCC[C@H]2C(N)=O)NC1=O | inactive |
| O=C(N[C@H](CO)[C@H](O)c1ccc([N+](=O)[O-])cc1)C(Cl)Cl | inactive |
| COc1cc(NS(C)(=O)=O)ccc1Nc1c2ccccc2nc2ccccc12 | 12.6 µM (active) |
| N[C@@H](Cc1ccc(O)c(O)c1)C(=O)O | inactive |
| CCCn1c(=O)[nH]c(=O)c2[nH]cnc21 | inactive |
| N=C(N)c1ccc(/C=C/c2ccc(C(=N)N)cc2O)cc1 | inactive |
| O=C1c2ccccc2-c2n[nH]c3cccc1c23 | 14.1 µM (active) |
| O=C1CC[C@@H](C(=O)N[C@H]2C[C@@H]2c2ccccc2)N1 | inactive |
| CC12CCC(C[N+](C)(CCC[N+](C)(C)C)C1)C2(C)C (centres undefined) | inactive |
| CC(O)(c1ccc(Cl)cc1)c1ccc(Cl)cc1 | inactive |
| CC(C)(COP(=O)(O)OP(=O)(O)OC[C@H]1O[C@@H](n2cnc3c(N)ncnc32)[C@H](O)[C@@H]1OP(=O)(O)O)C(O)C(=O)NCCC(=O)NCCS (some centres undefined) | inactive |

| SMILES | Potency |
| --- | --- |
| CN=C(N)NCCC[C@H](N)C(=O)O | inactive |
| Cc1cc(CC(C)CC(C)(C)C)n(O)c(=O)c1 (centres undefined) (tested in a mixture with another compound) | inactive |
| O=P(O)(O)CP(=O)(O)O | inactive |
| CC(=O)OCC(=O)[C@@]1(O)CC[C@H]2[C@@H]3C[C@H](C)C4=CC(=O)C=C[C@]4(C)[C@H]3[C@@H](O)C[C@@]21C | inactive |
| CCCOC(=O)c1ccccc1O | inactive |
| CCCCCCCCCCCCCCCCCCNC(=O)OC1CCN(C(=O)OC[C@H](COC(=O)N(Cc2cccc[n+]2CC)C(=O)c2ccccc2OC)OC)CC1 | inactive |
| CC(Cc1ccc(O)c(O)c1)C(C)Cc1ccc(O)c(O)c1 (centres undefined) | inactive |
| CCCCCCCC[N+](C)(C)CCCCCCCC | inactive |
| CC(CNC(=O)c1cccnc1)NC(=O)c1cccnc1 (centres undefined) | inactive |
| O=C(O)COc1ccccc1/C=N/NC(=O)c1ccncc1 | inactive |
| O=C(O)CCCC/C=C(\c1ccccc1)c1cccnc1 | inactive |
| CCC1OC(=O)C[C@@H](O)[C@H](C)[C@@H](O[C@@H]2O[C@H](C)C[C@H](N(C)C)[C@H]2O)[C@@H](CC=O)C[C@@H](C)C(=O)/C=C/[C@]2(C)OC2C1C (some centres undefined) | inactive |
| SC1CCCCC1 | inactive |
| NC[C@H]1O[C@H](O[C@H]2[C@H](O)[C@@H](O[C@H]3O[C@H](CO)[C@@H](O)[C@H](N)[C@H]3O)[C@H](N)C[C@@H]2N)[C@H](N)C[C@@H]1O | inactive |
| NCC[C@H](O)C(=O)N[C@@H]1C[C@H](N)[C@@H](O[C@H]2O[C@H](CN)CC[C@H]2N)[C@H](O)[C@H]1O[C@H]1O[C@H](CO)[C@@H](O)[C@H](N)[C@H]1O | inactive |
| CN1[C@@H](CC(=O)c2ccccc2)CCC[C@H]1C[C@H](O)c1ccccc1 | inactive |
| CN1CCN(CCCN2c3ccccc3Sc3ccc(Cl)cc32)CC1 | inactive |
| CCCCCCCCCC[N+](C)(CCCCCCCCCC)CCC[Si](OC)(OC)OC | inactive |
